Drawing on PubChem BioAssay AID1875 (Broad Institute, 2009), this text covers activity score for 88 molecules.

Structures are written as SMILES. Among all 300,000 compounds or so, about 65 (0.02%) were called active.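 Rule for the calls: active = lowest replicate activity score at least 50, where 100 means six control SD above control mean; inconclusive = lowest score under 50 but half or more replicates reach 50; inactive = the rest.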 Only a selection was taken, and actives are over-represented in it overall.

This experiment can be described thus: polyadenylation inhibitors in yeast reporter cells, primary screen, luminescence, S. cerevisiae (AID 1875).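 Note: yeast exposed to compound for 9 h at 30 °C; higher score means more reporter readthrough which indicates perturbed polyadenylation.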 Particulars: S. cerevisiae SKY197-pL101 polyadenylation reporter, beta-gal luminescence; at 12 µM; stronger effect = higher value; efflux-impaired pdr1/pdr3 knockout yeast; score 100 = 6 SD above DMSO.
For the molecule `CC(=O)c1ccc(S(=O)(=O)N2CCN(c3nc4c(C)c(C)ccc4cc3C#N)CC2)cc1`, the activity score was 13.6% (inactive).
The figure for `COc1ccccc1C(=O)NNC(=O)CCN1C(=O)/C(=C\c2ccccc2)SC1=S` is -4.37% (inactive); for `COc1ccc(C(CNC(=O)c2ccc(S(=O)(=O)Nc3ccccc3F)cc2)N(C)C)cc1` (stereo not drawn) it is 4.77% (inactive); for `CC(/C=C/C1(O)C(C)CC(=O)CC1(C)C)OC1OC(CO)C(O)C(O)C1O` (stereo not drawn) it is 14.6% (inactive).
Consider `COC(=O)Nc1ccc(S(=O)(=O)N(C)CC(F)(F)C(F)F)cc1`, for which the activity score was 3.96% (inactive).
The figure for `COc1ccc(-n2c(O)c(C=NCC(c3ccco3)N3CCCC3)c3ccccc3c2=O)cc1OC` (stereo not drawn) is 6.18% (inactive).
For `O=C(COc1coc(CN2CCN(c3ccccc3)CC2)cc1=O)N1CCc2ccccc21` the value was -4.04% (inactive); for `Cc1ccc(NC(=O)C(=O)NCC2CCN(C(=O)c3cccc([N+](=O)[O-])c3)CC2)cc1`, 15.6% (inactive).
The figure for `CCOC(=O)CNC(=O)CSc1ccc2nnc(-c3cccnc3)n2n1` is 7.59% (inactive); for `CC(=O)Nc1cccc(OCC(=O)/C=C2\N(C)c3ccccc3C2(C)C)c1` it is -11.1% (inactive).
`CC(C)(C)C(=O)NC1CC2CCCC(C1)N2C(=O)Nc1ccccc1F` (stereo not drawn): the activity score is 0.739% (inactive).
For `Brc1ccccc1/C=N/Nc1nc2ccccc2o1` the value was -16.6% (inactive); for `COc1ccc(OC)c(NC(=O)CSc2nc(-c3ccccc3)cc(=O)[nH]2)c1`, -4.65% (inactive); for `COC(=O)CSc1ccc2nnc(CCNS(=O)(=O)c3ccc(C)cc3)n2n1`, 6.76% (inactive).
For `CC(C)c1ccc(OCC(O)CN2CCN(c3ccccn3)CC2)cc1` (stereo not drawn) the value was -11.9% (inactive); for `Cc1c(S(=O)(=O)N2CC(C)CC(C)C2)c(=O)n(C)c(=O)n1C` (stereo not drawn), 11.6% (inactive).
Turning to `Cc1c(Br)cc(C(=O)N2CCCCCC2)c(C)c1C`, the activity score was -12.8% (inactive).
Consider `O=C(O)CCCn1cc(NC(=O)COc2cccc(Cl)c2)cn1`, for which the activity score was -6.55% (inactive).
For `N#CCSc1nc2ccc(N3CCOCC3)cc2c(=O)n1CCc1ccccc1` the value was -15.9% (inactive); for `CCc1c(C)nc2c(OC)cccc2c1Cl`, -37.6% (inactive).
The figure for `COc1cc(/C=C/C(=O)OCC(=O)NC(=O)NCc2ccccc2)ccc1OCC#N` is -0.558% (inactive); for `COc1cc(C(=O)NCCOC(=O)c2cccc(N(C)C)c2)cc(OC)c1OC` it is 1.84% (inactive); for `O=C1c2ccccc2C(=O)N1Cc1cc(-c2ccccc2Cl)no1` it is 16.1% (inactive).
Consider `O=S(=O)(NCCc1ccc(Cl)cc1)c1cccs1`, for which the activity score was 14.8% (inactive).
For `COc1ccc(S(=O)(=O)c2c[nH]c(=S)[nH]c2=O)cc1Cl` the value was 11.8% (inactive); for `Cc1ccc(-n2nc(N)c3c(=O)oc(N(C)C)nc32)cc1`, -13.9% (inactive); for `Cc1ccc(S(=O)(=O)C2C(=O)NC3(C)CC2c2ccccc2O3)cc1` (stereo not drawn), 1.24% (inactive).
For `O=C(NCCc1ccccc1)C1CCC(Cn2c(=O)c3ccccc3n(Cc3cccnc3)c2=O)CC1` (stereo not drawn) the value was -5.99% (inactive); for `CCCCn1c(N)c(N(CCOC)C(=O)CSCC(=O)Nc2cccc(C)c2)c(=O)[nH]c1=O`, 10.8% (inactive); for `CCOc1ccc(N2CC(C(=O)NCc3ccccn3)CC2=O)cc1` (stereo not drawn), 9.19% (inactive).
The figure for `COc1cc(NC(=O)c2cncc(-c3ccc(C#N)cc3)c2)cc(C(=O)Nc2cccc(C(F)(F)F)c2)c1` is -7.7% (inactive).
`COc1cccc(NC(=O)Cn2c3ccc(F)cc3c3nc4n(c(=O)c32)CCS4)c1`: the activity score was -13.2% (inactive).
For `CCNC(=O)CC1C(=O)N(c2ccc(OC)cc2)C(=O)N1CCOC` (stereo not drawn) the value was 13.9% (inactive); for `Cn1ncc(N2CCN(S(=O)(=O)c3ccc(Br)cc3)CC2)c(Cl)c1=O`, 13.7% (inactive); for `CC(C)c1ccc(NC(=O)[C@@H](NC(=O)N2CC(=O)Nc3ccccc32)C(C)C)cc1`, 8.86% (inactive).
Consider `COc1cc(CNc2ncn[nH]2)ccc1OCc1ccccc1C`, for which the activity score is 5.71% (inactive).
For `COc1ccc(NC(=O)COc2ccc(C(=O)c3ccc(F)cc3)cc2)cc1S(N)(=O)=O` the value was 7.67% (inactive).
In the case of `Cc1cccc(N(C(=O)c2sc(C)nc2C)C(C(=O)NCC2CCCO2)c2ccccc2)c1` (stereo not drawn), the activity score was -7.81% (inactive).
Turning to `CCn1c(CC(=O)Nc2ccccc2C)nnc1SCC(=O)NC1=NCCS1`, the activity score was -11.9% (inactive).
For `Cc1ccc(Cl)cc1N1CCN(C(=O)c2cccc3c(=O)c(C)c(-c4ccccc4)oc23)CC1` the value was 5.32% (inactive); for `CC(C)=CC(=O)Nc1nnc(-c2ccc(F)cc2)s1`, 24% (inactive).
The figure for `NC(N)=Nc1nc2ccc(Br)cc2c(=O)[nH]1` is 11.2% (inactive); for `CCOC(=O)c1nn(-c2ccccc2F)c2nc(Nc3ccccc3)cc(=O)n12` it is -12.8% (inactive); for `O=C(c1[nH]ncc1-c1ccc(Cl)cc1)C1CO1` (stereo not drawn) it is 19.5% (inactive).
The figure for `O=C(CN1CCOCC1)Nc1c2c(nc3c1CCC3)CCC2` is 1.76% (inactive); for `Cc1ccc(OCC(=O)NCCCNC(=O)c2cccnc2)cc1C` it is 0.135% (inactive); for `O=C(NCc1ccccc1Cl)NC(=O)c1csc([N+](=O)[O-])c1` it is 8.38% (inactive).
Turning to `CCOc1ccccc1N1C(=O)CC(Sc2nccc(C)n2)C1=O` (stereo not drawn), the activity score is 13.3% (inactive).
For `CC(C)COP(=O)(c1ccc(N(C)C)cc1)C(Nc1ccccc1)c1cccnc1` (stereo not drawn) the value was 9.1% (inactive); for `O=C(CSc1ccccn1)Nc1nc2c(ccc3ccccc32)s1`, -14.3% (inactive).
With `COc1ccc(C2/C=C\CN(S(=O)(=O)c3cccs3)CC(=O)N2Cc2ccc(F)cc2)cc1` (stereo not drawn), the activity score is 1.94% (inactive).
The figure for `Cc1c(NS(=O)(=O)c2ccc(NC3CCCC3)c([N+](=O)[O-])c2)c(=O)n(-c2ccccc2)n1C` is 0.246% (inactive).
For the molecule `CS(=O)(=O)N(CC(=O)N1CCc2ccccc2C1)c1ccc(Br)cc1`, the activity score was -7.16% (inactive).
For `Cn1nccc1/C=N\NC(=O)c1ccc(Cl)cc1` the value was 7.4% (inactive); for `COc1cc(OC)c(-n2cc(-c3ccc(Cl)cc3)[nH]c2=O)cc1Cl`, -4.07% (inactive); for `CCc1ccc(-c2nn(-c3ccccc3)cc2CSC(=N)N)cc1`, 0.301% (inactive).
The figure for `COc1ccccc1OCc1ccc(C(=O)NC(C)c2ccccc2)o1` (stereo not drawn) is 9.72% (inactive).
The figure for `Cc1ccc(CNC(=O)C2CCN(S(=O)(=O)c3ccc4nc5c(c(C(=O)O)c4c3)CC(C)CC5)CC2)cc1` (stereo not drawn) is -6.73% (inactive).
On to `Cc1ccc2nsnc2c1S(=O)(=O)N1CCCC1C(=O)O` (stereo not drawn), for which the activity score was 12.1% (inactive).
For the molecule `CCc1ccc2nc3sc(C(=O)Nc4nnc(CC)s4)c(N)c3cc2c1`, the activity score is 34.8% (inactive).
The figure for `COc1ccc(NC(=O)C/C(C)=N/NC(=O)c2cnccn2)cc1Cl` is 4.46% (inactive); for `COc1ccc(CNC(=O)c2ccc(Br)s2)cc1OC` it is 6.38% (inactive).
For `Cc1nnc(SC(C)C(=O)Nc2ccc(S(=O)(=O)NC3CCCCC3)cc2)s1` (stereo not drawn) the value was -4.69% (inactive).
The figure for `CN(CCO)c1ccc(/C=N/Nc2nncc3ccccc23)cc1` is -9.02% (inactive); for `CC1(C)C(C=C(Cl)Cl)C1C(=O)N(Cc1ccc(Cl)cc1)C1CCS(=O)(=O)C1` (stereo not drawn) it is -12.2% (inactive); for `N#C/C=C\Oc1ccc(Cl)cc1N` it is -86.8% (inactive).
Turning to `COc1ccccc1N1CCN(C(=O)c2cc(=O)c3cc(C)cc(C)c3o2)CC1`, the activity score is -11.1% (inactive).
For `CC1CCN(CCCn2c(SCC(=O)NC3CCCC3)nc3ccccc3c2=O)CC1` the value was -3.59% (inactive); for `Cc1ccc(NC(=O)c2sc3nc(N)c(C#N)cc3c2N)cc1`, 55.3% (active); for `COc1cc(NC(=O)c2ccc(CNc3c(N4CCCC4)c(=O)c3=O)cc2)cc(OC)c1OC`, 19.5% (inactive).
For `NC(=O)c1oc2ccccc2c1NC(=O)CS(=O)(=O)c1ccccc1` the value was 13.3% (inactive); for `CC1CN(C(=O)COC(=O)c2cccc(NS(=O)(=O)c3ccccc3)c2)CC(C)O1` (stereo not drawn), 2% (inactive).
For `CC(C)C1Nc2c(C(=O)O)cccc2C(Nc2ccccc2C(=O)O)C1(C)C` (stereo not drawn) the value was 12.3% (inactive).
Consider `Cc1ccc(CNC(=O)Cn2c(=O)c3sccc3n(Cc3cccc([N+](=O)[O-])c3)c2=O)cc1`, for which the activity score is -7.25% (inactive).
The figure for `CCC(Cc1ccccc1)NC(=O)C1CCCCC1` (stereo not drawn) is 15.5% (inactive).
The figure for `COc1ccc(C(=O)N(Cc2ccccc2)c2ccc(C)cc2)cc1S(=O)(=O)N1CCOCC1` is -2.8% (inactive); for `CN(C)Cc1c(O)ccc2c(=O)c(-c3ccccc3Cl)coc12` it is 8.63% (inactive); for `COC(=O)c1ccc(SCc2ccccc2)nc1` it is 5.84% (inactive).
With `CCOc1ccc2sc(NS(=O)(=O)c3ccc(N)cc3)nc2c1`, the activity score was -8.96% (inactive).
For `COC(=O)c1ccccc1NC(=O)C1CCN(C(=O)N2CCOc3ccccc32)CC1` the value was 8.38% (inactive); for `CCn1cc(CN2CCC(C(=O)Nc3cccc(-c4cccc(Cl)c4)c3)CC2)c(C)n1`, 3.2% (inactive); for `O=C(CCc1nnc(Cc2ccc3c(c2)OCO3)o1)NCCc1ccccc1Cl`, 6.46% (inactive).
Turning to `COc1cccc(NC(=O)CC(c2ccc(OC(C)C)cc2)c2ccccc2OC)c1` (stereo not drawn), the activity score is 10.2% (inactive).
The figure for `CCCOc1ccc(-c2c(C(=O)N/N=C/c3ccco3)nnn2-c2nonc2N)cc1` is -8.58% (inactive); for `COc1ccc([N+](=O)[O-])cc1N(CC(O)CN(CC(C)C)CC(C)C)S(=O)(=O)c1ccc(C)cc1` (stereo not drawn) it is 12.6% (inactive).
For `CCN(CC)CC(=O)Nc1nn(-c2ccccc2)nc1C(N)=O` the value was 3.8% (inactive); for `CC(C)(C)c1ccccc1NC(=O)CN1C(=O)NC2(CCCC2)C1=O`, 9.67% (inactive).
The figure for `Cc1ccccc1N1C(=O)C(Oc2ccc(Cl)cc2)C1CNCC1CCCO1` (stereo not drawn) is -13.7% (inactive).
